Measurements from PubChem BioAssay AID504339 (National Center for Advancing Translational Sciences (NCATS), 2011).
The campaign covered roughly 390,000 compounds. About 17,000 (4.4%) were called active. Not shown: some 8% with an inconclusive outcome. The call rests on the fitted dose curve; in most records, active means well fitted inhibition curve with a large enough effect; inconclusive means small, poorly fitted or top-dose-only effect; inactive means no such curve, though single readings can be large or run the other way. This excerpt belongs to a sample that is enriched for actives.

Each compound was assayed against Lysine-specific demethylase 4A (Homo sapiens) (UniProt O75164) (assay: qHTS Assay for Inhibitors of JMJD2A-Tudor Domain). Conditions: AlphaScreen JMJD2A-Tudor / H3K4me3 peptide binding; series mostly up to 114 µM.
Further: nearly all actives have a fitted effect of over 50% in size.
Potency means the concentration at half of the fitted maximal effect.

Chain of Lysine-specific demethylase 4A (Homo sapiens) (O75164 whole entry, looked up, the tested form may be a part): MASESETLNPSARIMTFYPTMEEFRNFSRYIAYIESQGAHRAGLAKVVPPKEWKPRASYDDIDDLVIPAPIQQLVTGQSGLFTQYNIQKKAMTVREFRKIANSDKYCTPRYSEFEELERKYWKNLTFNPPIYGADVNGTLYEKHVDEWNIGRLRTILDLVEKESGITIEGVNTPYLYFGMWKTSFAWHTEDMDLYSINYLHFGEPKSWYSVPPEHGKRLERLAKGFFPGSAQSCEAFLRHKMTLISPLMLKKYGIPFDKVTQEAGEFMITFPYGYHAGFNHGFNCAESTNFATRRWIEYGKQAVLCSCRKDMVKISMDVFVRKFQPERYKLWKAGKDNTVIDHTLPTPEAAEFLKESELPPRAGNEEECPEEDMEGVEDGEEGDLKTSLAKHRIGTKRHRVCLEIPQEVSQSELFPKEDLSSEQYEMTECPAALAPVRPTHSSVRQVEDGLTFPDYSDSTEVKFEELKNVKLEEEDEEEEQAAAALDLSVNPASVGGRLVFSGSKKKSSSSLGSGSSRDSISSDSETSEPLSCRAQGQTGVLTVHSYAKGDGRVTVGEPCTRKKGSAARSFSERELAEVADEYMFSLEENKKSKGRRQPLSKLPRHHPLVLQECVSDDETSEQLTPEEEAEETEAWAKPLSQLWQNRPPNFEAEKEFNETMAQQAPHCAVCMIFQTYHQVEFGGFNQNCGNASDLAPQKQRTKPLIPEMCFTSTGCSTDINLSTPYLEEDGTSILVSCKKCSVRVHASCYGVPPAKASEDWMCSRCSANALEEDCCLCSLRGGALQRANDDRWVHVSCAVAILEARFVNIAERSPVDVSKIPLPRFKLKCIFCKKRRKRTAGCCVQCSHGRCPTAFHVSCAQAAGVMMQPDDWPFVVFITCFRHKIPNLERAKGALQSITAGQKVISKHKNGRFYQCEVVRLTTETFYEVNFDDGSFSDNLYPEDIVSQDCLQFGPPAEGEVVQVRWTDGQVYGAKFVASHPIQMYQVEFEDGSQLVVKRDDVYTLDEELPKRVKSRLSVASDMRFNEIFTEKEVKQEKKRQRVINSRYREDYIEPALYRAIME

Potency, inactive:
COc1ccc(-c2noc(-c3ccc(N4CCN(c5ccccc5)CC4)c([N+](=O)[O-])c3)n2)cc1OC, COc1cccc(NC(=O)Nc2ccc3c(c2)N(C)C(=O)c2ccccc2S3)c1, CCOC(=O)CSc1ncc(-c2cccc(Cl)c2)cn1, CCOc1ccc(NC(=O)CC2C(=O)N(c3cccc(OC)c3)C(=O)N2C2CCCCC2)cc1 (stereo unspecified), COc1ccccc1CNC(=O)NCc1noc2ccc(C)cc12, CCc1c(C)sc(NC(=O)c2ccc(Br)o2)c1C(=O)OC, COC(=O)c1ccccc1NS(=O)(=O)c1ccc2[nH]c(=O)[nH]c2c1, CCOc1ccc(CNC(=O)c2ccc3nc(CC)c(CC)nc3c2)cc1OC, COC(=O)CCNc1ccc2c(c1)OCCO2, Cc1ccc(S(=O)(=O)NCCCn2ccnc2)cc1C(=O)NC(C)C, Cc1ccc(CSc2nnc(-c3cnccn3)n2C)cc1, O=C(COc1ccccc1[N+](=O)[O-])NC1CC1, Cc1ccc(-n2nnnc2CNC(=O)c2ccccc2C)cc1C, COc1ccc2oc(-c3ccc(C)c(NC(=O)c4sc5ccccc5c4Cl)c3)nc2c1, CCc1cccc(NC(=O)c2cc(-c3ccccc3)n[nH]2)c1, COc1cccc(NC(=O)Cn2c(=O)cc(C)c3c(C)nn(-c4cccc(F)c4)c32)c1, O=C(Nc1ccc(F)cc1F)c1ccc2c(=O)n3c(nc2c1)CCCCC3, COc1ccc(-c2nnc(-c3ccc4ccccc4c3)o2)cc1, CCOC(=O)c1ccc(NC(=O)c2c(NCc3cccc(OC)c3)sc3c2CCC3)cc1, C/C=C(/C)C(=O)Nc1cccc(C2=NOC3(C2)C[C@@H](C(N)=O)N(C(=O)C2(C)CC2)C3)c1 (stereo partly specified), CC(CN1CCOCC1)c1ccccc1 (stereo unspecified), Cn1nnnc1SCCCNCc1ccc(Cl)cc1, CCCN1C(=O)C(O)(CC(=O)c2ccc(CC)cc2)c2cc(Br)ccc21 (stereo unspecified), CCOc1cc(C(=O)O)ccc1OCCOc1ccccc1, CN(C(=O)c1ccccn1)c1nnc(-c2ccccn2)s1, O=C(CSc1nc(Nc2ccc(F)c(F)c2)c2ccccc2n1)c1ccc(Cl)cc1, O=C(NCc1ccc2c(c1)CCN2C(=O)c1ccccc1)Nc1cc(F)ccc1F, CC(C)(C)OC(=O)N1CCC(NC(=O)c2[nH]cnc2C(=O)N[C@@H](Cc2ccccc2)C(=O)OCc2ccccc2)CC1, COc1ccccc1-c1ccnc2[nH]n(-c3ccccc3)c(=O)c12, CC1CCC(NC(=O)CNC(=O)c2ccc3ccccc3c2)CC1 (stereo unspecified), CCn1cc(C(=O)NCc2ccc(C)cc2)c(=O)c2cc(S(=O)(=O)N3CCc4ccccc4C3)ccc21, Cc1ccc(-c2nnc(SCC(=O)NCc3ccccc3)nc2-c2ccc(C)cc2)cc1, COc1ccc(NC(=O)C(=O)NCc2ccco2)cc1, CCn1c(SCC(=O)NC2CC2)nnc1-c1ccncc1, Cc1cccc(CNC(=O)c2cnc3sc(N4CCCCC4)nn3c2=O)c1, Cc1c(NC(=O)c2cc(=O)c3ccccc3o2)c(=O)n(-c2ccccc2)n1C, O=C(c1cn2ccccc2n1)N1CCc2c([nH]c3ccccc23)C1c1ccccn1 (stereo unspecified), COc1ccc(-c2csc(-c3c(N)c(C(=O)c4ccc(OC)c(OC)c4)n4ccccc34)n2)cc1, Cc1sc2ncn(CC(=O)N3CCN(c4ccc(F)cc4)CC3)c(=O)c2c1S(=O)(=O)N1CCN(c2ncccn2)CC1, CCOc1ccc(CNC(=O)C2CCN(c3nnc(-n4cccc4CNc4ccc(C)cc4)s3)CC2)cc1OC, CCOc1ccc(CCNC(=O)c2csc3c2CCCCC3)cc1, COc1ccc(NC(=O)CCc2nnc3n(CC(C)C)c(=O)c4ccccc4n23)cc1OC, Cc1ccc(S(=O)(=O)NCCSc2ccccc2)cc1[N+](=O)[O-], Cc1cc(C(F)(F)F)nc(SCC(=O)Nc2nccs2)n1, COC(=O)c1ccccc1NC(=O)c1ccc(C#N)cc1, CCOc1cccc(CNC(=O)c2ccc(N3CCCC3)c(NC(=O)Nc3ccccc3CC)c2)c1, Cc1cc2oc(C(=O)N(Cc3ccc(Cl)cc3)Cc3ccco3)c(C)c2cc1Cl, COc1ccc(NC(=O)c2sc3nc[nH]c(=O)c3c2C)cc1, Cc1ccc2c(c1)-c1c(cnn1CC(=O)Nc1ccccc1C#N)CO2, Cc1ccc2c(c1)N(C(=O)Nc1ccc(Br)cc1F)CCO2, Cc1ccc2nc3c(cc(C(=O)NC4CCCCC4)c(=N)n3C(C)C)c(=O)n2c1, CC(C)N1CCc2c(sc(NC(=O)Cc3ccccc3)c2C#N)C1, O=C(CN1C(=O)COc2ccc(Cl)cc21)Nc1ccc(N2CCOCC2)cc1, CCc1cccc(C)c1NC(=O)COC(=O)CNC(=O)c1cccs1, Cc1ccc(CCNC(=O)c2ccc(CNS(=O)(=O)c3ccc(C)cc3)cc2)cc1, CCOc1ccccc1CNC(=O)c1cnc2c(-c3ccc(OCC)c(OCC)c3)c(C)nn2c1C, CC(=O)Nn1cc2c(=O)n(C)c(=O)n(C)c2c1, CCOC(=O)c1ccc(NC(=O)CCS(=O)(=O)c2ccc3c(c2)oc(=O)n3C)cc1, Cc1cc(C)c(NC(=O)c2cc3sc(Cl)cc3n2C)c(C)c1, CC1CCCN(c2nc3c(S(=O)(=O)c4ccc(C(C)C)cc4)nnn3c3ccsc23)C1 (stereo unspecified), CCN(CC)CCNC(=O)c1cc2c(=O)oc3ccc(C)cc3c2s1, CCOc1cc(-c2nnc(SCC(=O)NC3CCCCC3)nc2-c2ccc(OC)c(OCC)c2)ccc1OC, Cc1cc(C)n(CC(O)CN(c2ccccc2)S(=O)(=O)c2ccc3ccccc3c2)n1 (stereo unspecified), COc1cc(OC)c(C(=O)NCc2ccc3c(c2)OCO3)cc1OC, CCOC(=O)Cn1c(=O)n(C2CCCCC2)c2nc(-c3cccc(OC)c3)nc(C(N)=O)c21, CCN1CCN(CCCNC(=O)c2ccc3c(c2)sc2nc(-c4ccc(OC)cc4)cn23)CC1, CNc1ccc(NC(C)=O)cc1[N+](=O)[O-], Clc1ccccc1CSc1nncn2c1cc1occc12, O=S(=O)(c1ccc2c(c1)OCCCO2)N1CCN(S(=O)(=O)c2c(F)cccc2F)CC1, Cc1ccc(Cc2nc3ccccc3nc2SCC(=O)Nc2cccc(C(F)(F)F)c2)cc1, CCOc1ccc(CNC(=O)C2CCCN(S(=O)(=O)N(CC)c3ccc(OCC)cc3)C2)cc1 (stereo unspecified), CCNC(=S)NNC(=O)C1CCN(Cc2ccccc2)CC1, Cc1ccc(NC(=O)CN2C(=O)C(c3ccc(F)cc3)=NC23CCCCCC3)c(C)c1, O=C(NCCCc1ccccc1)c1ccc2c(c1)sc1nc(-c3ccc(F)cc3)cn12, COc1cc(C=NNC(=O)c2cccnc2)ccc1OC(=O)c1ccccc1F, COc1ccc(C)cc1Nc1n[n+](-c2ccccc2)c(-c2cccc(Cl)c2Cl)s1, O=C(COC(=O)C1CCCO1)Nc1nc(-c2ccc(F)cc2)cs1 (stereo unspecified), COc1cc(/C=C/C(=O)Nc2ccc(OC)c(S(=O)(=O)N3CCOCC3)c2)ccc1OCC#N, Fc1ccc(-n2ncc3c(Nc4ccc(Oc5ccccc5)cc4)ncnc32)cc1, Cc1ccc(/C=N/NC(=O)C2=NNC(c3ccccc3)(c3ccccc3)C2)c(O)c1, CCSc1nnc2c(n1)OC(c1ccc(OCC(=O)O)cc1)Nc1ccccc1-2 (stereo unspecified)

Potency, active:
COc1cc(OC)c2c(c1C(CCN1CCCCC1)c1ccc(N(C)C)cc1)OC(=O)CC2c1ccc(N(C)C)cc1 (stereo unspecified) 35.5 µM, COc1cccc(-c2nn(-c3ccccc3)cc2/C=C(\C#N)C(=O)NCCCn2ccnc2)c1 44.7 µM, Cc1ccc2cccc(O)c2[n+]1[O-] 10 µM, COc1ccc2c(c1)c(=Cc1ccc(N(C)C)cc1)c1cc(-c3ccccc3)[n+](C)n12 22.4 µM, CCCCc1nc2ccccc2c(NC(=O)CN2CCN(C)CC2)c1CCC 0.708 µM, CN(C)CCOC1c2ccccc2-c2ccccc21 1.41 µM, S=c1[nH]nc(-c2ccncc2)n1/N=C/c1ccccc1Cl 3.16 µM, CC(=O)N1CCN(CC(=O)Nc2ccc(C)c(F)c2)CC1 17.8 µM, CS(=O)(=O)C1=NN2C(=N)/C(=C\c3ccc(OCCOc4ccccc4)cc3)C(=O)N=C2S1 56.2 µM, CCOC(=O)c1c(NC(=O)CSc2nnc(Cc3csc(N)n3)n2C)sc(C)c1C 39.8 µM, COC(=O)/C=C\C(=O)Nc1cccc([N+](=O)[O-])c1 17.8 µM, CC(=NNC(=S)N1CCCCCC1)c1ccccn1 11.2 µM, CCc1cc(-c2n[nH]c(=S)n2CC(C)C)cs1 28.2 µM, Cc1ccc(/C=C/C(=O)Nc2ccc([N+](=O)[O-])c(NC(=O)/C=C/c3ccc(C)o3)c2)o1 79.4 µM, O=C(CCS(=O)(=O)c1ccc(Br)cc1)NCCc1ccc(Cl)cc1 63.1 µM, Cc1ccc(NC(=S)N(CCCN2CCCC2)Cc2cccn2Cc2ccc(Cl)cc2)cc1 50.1 µM, CCCCC1(C(=O)OCC)NC(c2ccc(O)cc2)C2C(=O)N(c3ccccc3)C(=O)C21 (stereo unspecified) 28.2 µM, Cc1ccc(C)c2c1cc(C)c1nnc(SCC(=O)Nc3cccc(C(=O)O)c3)n12 12.6 µM, COc1ccc(OCCn2ccnc2C)cc1 1 µM, Cc1[nH]c2ccc(C(=O)N3CCN(C)CC3)cc2c1C 50.1 µM
